Of roughly 8,800 targets only a part is listed; those with a hit were picked by preference. About 0.5% of all pairs of compound and target were hits.
What was measured:
Assay in all cases: log2 fold change, soluble protein after heating vs DMSO (PISA); higher = thermal stabilisation; K562 lysate, 10 uM; active = over 0.2 and 3.5 SD of the protein, either way, in both replicates (recomputed)
[1] = compound: CCCS(=O)(=O)Nc1ccc(F)c(C(=O)c2c[nH]c3ncc(-c4ccc(Cl)cc4)cc23)c1F [vemurafenib]
Method in brief: (§1)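 Thermal stability, expressed as log-two fold change relative to solvent controls, is given from duplicates. Crude K562 extract in PBS pH 7.4 with 1 mM MgCl2, at 1 mg/mL protein, was treated with 10 μM compound for 30 min and heated in aliquots for 3 min across 48°C-58°C. After pooling, adjustment to 0.5% NP-40 at 4°C and centrifugation at 21,000xg for 90 min, supernatant protein was measured by TMTpro 16plex LC-MS/MS with channel sums equalised.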

[2] = compound: CCCS(=O)(=O)Nc1ccc(F)c(C(=O)c2c[nH]c3ncc(Cl)cc23)c1F
Method in brief: as §1

[3] = compound: CCN(CCCOc1ccc2c(Nc3cc(CC(=O)Nc4cccc(F)c4)[nH]n3)ncnc2c1)CCOP(=O)(O)O [barasertib]
Method in brief: as §1

[4] = compound: CC[C@@H]1C(=O)N(C)c2cnc(Nc3ccc(C(=O)NC4CCN(C)CC4)cc3OC)nc2N1C1CCCC1
Method in brief: as §1

[5] = compound: CC[C@@H]1C(=O)N(C)c2cnc(Nc3ccc(C(=O)N[C@H]4CC[C@H](N5CCN(CC6CC6)CC5)CC4)cc3OC)nc2N1C(C)C [volasertib]
Method in brief: as §1

[6] = compound: CCn1c(C(=O)N(C2CC2)C2CC2)cc2c3c(ncn3C)c(Nc3cc(C)n(C)n3)nc21
Method in brief: as §1

[7] = compound: CCn1cc(-c2ccnc3[nH]c(-c4cccc(CN(C)C)c4)cc23)c(-c2ccc(NC(=O)N(C)C)cc2)n1
Method in brief: as §1

[8] = compound: CN1CCC(CNc2ccc3ncc(-c4cccc(OC(F)(F)F)c4)n3n2)CC1
Method in brief: as §1

[9] = compound: CN1CCN(CCOc2cc(OC3CCOCC3)c3c(Nc4c(Cl)ccc5c4OCO5)ncnc3c2)CC1 [saracatinib]
Method in brief: as §1

[10] = compound: CN1CCN(c2nc(C3=C(c4c[nH]c5ccccc45)C(=O)NC3=O)c3ccccc3n2)CC1 [sotrastaurin]
Method in brief: as §1

Measured: log2 fold change

CDC25C (UniProt P30307)
Chain of UniProt P30307 (P30307 whole entry, looked up): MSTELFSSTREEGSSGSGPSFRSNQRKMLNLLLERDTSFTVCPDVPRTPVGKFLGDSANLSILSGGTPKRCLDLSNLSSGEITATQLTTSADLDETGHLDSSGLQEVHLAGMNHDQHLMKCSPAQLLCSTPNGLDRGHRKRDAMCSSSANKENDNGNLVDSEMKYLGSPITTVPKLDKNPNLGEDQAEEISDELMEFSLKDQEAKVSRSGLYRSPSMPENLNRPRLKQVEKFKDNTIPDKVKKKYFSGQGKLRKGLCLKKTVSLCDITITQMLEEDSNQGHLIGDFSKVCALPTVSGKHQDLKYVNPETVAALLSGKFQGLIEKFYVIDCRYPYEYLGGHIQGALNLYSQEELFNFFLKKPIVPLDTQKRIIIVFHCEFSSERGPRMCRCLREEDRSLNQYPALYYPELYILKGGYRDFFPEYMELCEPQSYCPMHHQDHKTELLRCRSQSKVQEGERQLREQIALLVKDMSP
inactive: [1] 0.031 | [2] 0.093 | [3] -0.028 | [4] -0.08 | [5] -0.004 | [6] 0.083 | [7] 0.314 | [8] 0.155 | [9] -0.053 | [10] 0.016

ATG7 (UniProt O95352)
inactive: [1] -0.031 | [2] 0.014 | [3] -0.002 | [4] -0.032 | [5] -0.052 | [6] 0.021 | [7] -0.058 | [8] 0.091 | [9] -0.003 | [10] 0.037

BOLA2 (UniProt Q9H3K6)
inactive: [1] -0.086 | [2] -0.043 | [3] 0.129 | [4] -0.068 | [5] 0.004 | [6] 0.067 | [8] -0.04 | [9] -0.033 | [10] -0.038
active: [7] 0.604

ATP6V1B1 (UniProt P15313)
inactive: [1] -0.009 | [2] -0.013 | [3] -0.012 | [4] 0.016 | [5] 0.03 | [6] 0.006 | [8] 0.158 | [9] -0.006 | [10] 0.006
active: [7] -0.288

CCDC25 (UniProt Q86WR0)
inactive: [1] -0.033 | [2] 0.008 | [3] 0.01 | [4] 0.027 | [5] 0.005 | [6] -0.023 | [8] -0.079 | [9] 0.007 | [10] -0.009
active: [7] 0.581

CHAF1A (UniProt Q13111)
inactive: [1] 0.005 | [2] 0.005 | [3] 0.006 | [4] 0.029 | [5] 0.003 | [6] -0.009 | [7] 0.029 | [8] 0.004 | [9] 0.038 | [10] -0.016

CCNB2 (UniProt O95067)
inactive: [1] 0.04 | [2] -0.008 | [3] 0.06 | [4] 0.037 | [5] -0.072 | [6] -0.059 | [7] -0.085 | [8] 0.011 | [9] 0.038 | [10] 0.078

CDC45 isoform 3 (UniProt O75419)
inactive: [1] 0.009 | [2] 0.042 | [3] -0.015 | [4] -0.05 | [5] -0.017 | [6] -0.05 | [7] -0.096 | [8] -0.04 | [9] 0.007 | [10] 0.027

CARNMT1 (UniProt Q8N4J0)
Chain of UniProt Q8N4J0 (Q8N4J0 whole entry, looked up): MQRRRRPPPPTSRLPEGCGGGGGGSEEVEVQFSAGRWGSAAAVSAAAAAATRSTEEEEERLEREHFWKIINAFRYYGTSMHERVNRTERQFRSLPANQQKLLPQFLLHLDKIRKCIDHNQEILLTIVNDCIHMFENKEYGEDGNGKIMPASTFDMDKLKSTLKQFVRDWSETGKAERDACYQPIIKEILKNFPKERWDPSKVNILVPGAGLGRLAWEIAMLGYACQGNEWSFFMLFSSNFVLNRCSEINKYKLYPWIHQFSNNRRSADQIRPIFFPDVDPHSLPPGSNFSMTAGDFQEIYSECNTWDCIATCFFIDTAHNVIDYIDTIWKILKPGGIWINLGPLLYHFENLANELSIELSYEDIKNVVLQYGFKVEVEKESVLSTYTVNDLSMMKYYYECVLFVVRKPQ
active: [7] -0.422
inactive: [1] 0.04 | [2] 0.008 | [3] -0.012 | [4] -0.013 | [5] -0.005 | [6] -0.044 | [8] 0.063 | [9] 0.04 | [10] 0.017

AURKAIP1 (UniProt Q9NWT8)
inactive: [1] 0.043 | [2] -0.124 | [3] 0.055 | [4] 0.071 | [5] 0.043 | [6] -0.129 | [7] -0.027 | [8] 0.129 | [9] 0.023 | [10] -0.055

CCDC47 (UniProt Q96A33)
inactive: [1] 0.011 | [2] 0.032 | [3] 0.002 | [4] 0.024 | [5] 0.014 | [6] 0.018 | [7] -0.02 | [8] -0.09 | [9] -0.003 | [10] 0.007

BET1 (UniProt O15155)
Chain of UniProt O15155 (O15155 whole entry, looked up): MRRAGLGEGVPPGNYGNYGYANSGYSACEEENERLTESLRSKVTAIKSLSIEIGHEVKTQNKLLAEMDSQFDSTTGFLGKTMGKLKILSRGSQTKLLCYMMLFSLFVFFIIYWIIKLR
inactive: [1] 0.107 | [2] -0.012 | [3] 0.028 | [4] -0.019 | [5] 0.032 | [6] -0.021 | [7] 0.044 | [8] -0.009 | [9] 0.031 | [10] -0.033

CDK2 (UniProt P24941)
inactive: [1] -0.012 | [2] 0.012 | [3] -0.01 | [4] -0.059 | [5] -0.025 | [6] 0.008 | [7] -0.055 | [8] 0.167 | [9] -0.017 | [10] 0.09

BTRC (UniProt Q9Y297)
inactive: [1] -0.002 | [2] 0.023 | [3] 0.052 | [4] 0.076 | [5] -0.041 | [6] -0.088 | [7] 0.073 | [8] 0.067

C8orf37 (UniProt Q96NL8)
inactive: [1] 0.081 | [2] -0.061 | [3] -0.062 | [4] 0.058 | [5] -0.043 | [6] -0.075 | [7] 0.225 | [8] 0.166 | [9] -0.06 | [10] 0.072

CHD1L (UniProt Q86WJ1)
inactive: [1] 0.033 | [2] 0.011 | [3] 0.062 | [4] -0.029 | [5] -0.09 | [6] 0.024 | [7] -0.053 | [8] -0.054 | [9] 0 | [10] -0.001

CDK5RAP2 (UniProt Q96SN8)
Chain of UniProt Q96SN8 (Q96SN8 whole entry, looked up): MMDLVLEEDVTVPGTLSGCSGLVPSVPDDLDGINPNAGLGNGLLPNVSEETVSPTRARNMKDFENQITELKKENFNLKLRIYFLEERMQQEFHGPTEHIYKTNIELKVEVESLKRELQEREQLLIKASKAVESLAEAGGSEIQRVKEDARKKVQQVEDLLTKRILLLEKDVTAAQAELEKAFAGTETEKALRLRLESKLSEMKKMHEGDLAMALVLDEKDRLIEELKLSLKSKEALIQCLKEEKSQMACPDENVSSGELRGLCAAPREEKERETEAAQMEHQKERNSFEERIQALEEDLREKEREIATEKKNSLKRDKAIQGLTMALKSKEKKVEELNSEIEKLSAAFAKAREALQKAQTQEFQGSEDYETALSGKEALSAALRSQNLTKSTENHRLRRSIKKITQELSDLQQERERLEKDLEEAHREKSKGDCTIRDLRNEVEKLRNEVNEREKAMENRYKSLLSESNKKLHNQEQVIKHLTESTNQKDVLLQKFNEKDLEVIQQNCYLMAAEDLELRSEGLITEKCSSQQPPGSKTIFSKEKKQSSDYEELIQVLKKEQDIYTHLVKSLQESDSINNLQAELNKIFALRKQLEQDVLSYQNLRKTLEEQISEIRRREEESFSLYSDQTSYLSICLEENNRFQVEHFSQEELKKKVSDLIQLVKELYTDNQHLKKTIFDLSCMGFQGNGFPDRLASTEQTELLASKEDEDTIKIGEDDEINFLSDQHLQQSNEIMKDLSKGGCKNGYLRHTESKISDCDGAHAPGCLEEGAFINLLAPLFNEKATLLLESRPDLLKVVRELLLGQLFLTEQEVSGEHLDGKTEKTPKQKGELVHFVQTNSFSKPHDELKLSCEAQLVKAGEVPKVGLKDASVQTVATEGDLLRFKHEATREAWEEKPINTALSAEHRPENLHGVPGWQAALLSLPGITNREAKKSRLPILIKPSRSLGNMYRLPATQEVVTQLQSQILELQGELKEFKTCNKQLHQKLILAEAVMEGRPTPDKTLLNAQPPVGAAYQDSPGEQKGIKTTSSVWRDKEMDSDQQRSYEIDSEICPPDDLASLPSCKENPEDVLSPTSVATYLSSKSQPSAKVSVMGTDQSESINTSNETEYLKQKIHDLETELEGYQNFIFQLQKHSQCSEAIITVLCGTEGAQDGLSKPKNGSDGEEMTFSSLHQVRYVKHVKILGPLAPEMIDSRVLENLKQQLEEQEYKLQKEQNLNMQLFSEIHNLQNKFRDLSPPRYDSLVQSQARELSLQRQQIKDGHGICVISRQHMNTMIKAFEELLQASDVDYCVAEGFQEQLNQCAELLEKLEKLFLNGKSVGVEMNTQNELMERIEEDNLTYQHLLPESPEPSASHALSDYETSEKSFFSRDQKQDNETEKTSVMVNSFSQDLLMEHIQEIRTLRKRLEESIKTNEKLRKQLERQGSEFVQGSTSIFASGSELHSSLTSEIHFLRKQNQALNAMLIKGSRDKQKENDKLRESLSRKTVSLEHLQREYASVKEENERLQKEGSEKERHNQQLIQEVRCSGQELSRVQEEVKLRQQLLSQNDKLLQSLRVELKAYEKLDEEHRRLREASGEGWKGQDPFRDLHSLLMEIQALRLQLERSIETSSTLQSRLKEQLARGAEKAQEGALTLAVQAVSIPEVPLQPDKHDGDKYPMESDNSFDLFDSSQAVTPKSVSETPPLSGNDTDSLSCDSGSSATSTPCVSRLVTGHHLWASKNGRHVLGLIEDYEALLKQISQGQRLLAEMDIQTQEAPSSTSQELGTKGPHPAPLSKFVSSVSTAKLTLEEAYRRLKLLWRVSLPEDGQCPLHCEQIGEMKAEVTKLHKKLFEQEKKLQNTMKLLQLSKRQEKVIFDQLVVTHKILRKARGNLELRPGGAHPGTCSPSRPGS
inactive: [1] -0.023 | [2] -0.186 | [3] 0.071 | [4] 0.029 | [5] -0.3 | [6] 0.001 | [7] 0.016 | [8] -0.067 | [9] 0.027 | [10] -0.008

CASC4 (UniProt Q6P4E1)
Chain of UniProt Q6P4E1 (Q6P4E1 whole entry, looked up): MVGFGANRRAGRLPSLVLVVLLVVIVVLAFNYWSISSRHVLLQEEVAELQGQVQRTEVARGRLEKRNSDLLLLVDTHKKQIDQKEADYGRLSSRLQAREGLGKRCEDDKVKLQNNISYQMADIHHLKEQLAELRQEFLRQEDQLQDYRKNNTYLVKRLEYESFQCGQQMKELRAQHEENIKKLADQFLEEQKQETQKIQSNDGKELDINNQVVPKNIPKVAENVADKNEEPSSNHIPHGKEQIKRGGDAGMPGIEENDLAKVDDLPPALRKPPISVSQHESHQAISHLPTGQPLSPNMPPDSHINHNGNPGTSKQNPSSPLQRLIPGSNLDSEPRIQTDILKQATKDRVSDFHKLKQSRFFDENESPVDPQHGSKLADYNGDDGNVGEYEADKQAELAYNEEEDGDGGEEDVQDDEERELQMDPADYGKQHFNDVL
inactive: [1] 0 | [2] 0.02 | [3] -0.02 | [4] 0.009 | [5] 0.017 | [6] 0.022 | [7] -0.05 | [8] -0.008 | [9] -0.003 | [10] -0.004

BCAR1 isoform 6 (UniProt P56945)
inactive: [1] 0.038 | [2] 0.018 | [3] 0.015 | [4] -0.065 | [5] -0.018 | [6] -0.003 | [7] 0.064 | [8] -0.012 | [9] 0.032 | [10] -0.038

CDK1 (UniProt P06493)
Chain of UniProt P06493 (P06493 whole entry, looked up): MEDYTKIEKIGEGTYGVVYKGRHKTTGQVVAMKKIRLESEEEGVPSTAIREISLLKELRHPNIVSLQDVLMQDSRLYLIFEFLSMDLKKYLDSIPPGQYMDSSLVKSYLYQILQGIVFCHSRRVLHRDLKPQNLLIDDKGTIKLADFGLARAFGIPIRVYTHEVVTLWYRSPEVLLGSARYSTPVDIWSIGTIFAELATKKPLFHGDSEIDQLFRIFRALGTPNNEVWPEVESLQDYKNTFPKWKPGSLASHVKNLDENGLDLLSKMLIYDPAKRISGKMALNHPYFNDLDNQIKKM
inactive: [1] 0.012 | [2] -0.017 | [3] -0.029 | [4] -0.041 | [5] -0.037 | [6] -0.006 | [7] -0.056 | [8] -0.049 | [9] 0.016 | [10] -0.002

CEP120 (UniProt Q8N960)
inactive: [1] 0.052 | [2] -0.098 | [3] 0.033 | [4] -0.411 | [5] 0.029 | [6] -0.134 | [7] -0.233 | [8] 0.119 | [9] 0.008 | [10] 0.034

CARD11 (UniProt Q9BXL7)
inactive: [1] 0.088 | [2] 0.012 | [3] -0.075 | [4] -0.087 | [5] -0.071 | [6] 0.082 | [7] -0.024 | [8] -0.014 | [9] 0.063 | [10] 0.002

CDK11B (UniProt P21127)
inactive: [1] 0.025 | [2] 0.002 | [3] 0.022 | [4] -0.087 | [5] -0.057 | [6] 0.029 | [7] -0.047 | [8] -0.048 | [9] -0.024 | [10] 0.01

ATP5PF isoform 2 (UniProt P18859)
Chain of UniProt P18859 (P18859 whole entry, looked up): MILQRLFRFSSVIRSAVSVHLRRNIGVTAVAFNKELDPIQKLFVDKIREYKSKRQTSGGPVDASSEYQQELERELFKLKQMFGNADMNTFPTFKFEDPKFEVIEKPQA
inactive: [1] 0.083 | [2] -0.023 | [3] 0.064 | [4] 0.076 | [5] 0.133 | [6] 0.076 | [8] -0.205 | [9] -0.024 | [10] -0.067
active: [7] 0.663

CALM2 (UniProt P0DP24)
active: [3] 0.564
inactive: [1] 0.028 | [2] 0.011 | [4] 0.038 | [5] 0.024 | [6] -0.079 | [7] -0.22 | [8] 0.237 | [9] 0.029 | [10] 0

CDKN1B (UniProt P46527)
inactive: [1] -0.12 | [2] 0.004 | [3] -0.032 | [4] 0.063 | [5] -0.039 | [6] 0.099 | [7] 0.118 | [8] -0.119 | [9] -0.012 | [10] 0.015

C15orf41 (UniProt Q9Y2V0)
inactive: [1] 0.151 | [2] 0.005 | [3] 0.095 | [4] -0.089 | [5] 0.041 | [6] -0.049 | [7] -0.143 | [8] 0.037 | [9] -0.018 | [10] -0.016

BLOC1S6 (UniProt Q9UL45)
Chain of UniProt Q9UL45 (Q9UL45 whole entry, looked up): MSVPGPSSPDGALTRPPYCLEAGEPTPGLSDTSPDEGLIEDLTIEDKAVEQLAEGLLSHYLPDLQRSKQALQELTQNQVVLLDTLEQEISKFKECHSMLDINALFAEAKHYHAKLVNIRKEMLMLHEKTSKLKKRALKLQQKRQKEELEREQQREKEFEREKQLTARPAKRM
inactive: [1] 0.005 | [2] 0.007 | [3] -0.012 | [4] 0.013 | [5] 0.032 | [6] 0.043 | [7] 0.048 | [8] 0.009 | [9] -0.034 | [10] -0.06

BCL2L12 (UniProt Q9HB09)
inactive: [1] -0.032 | [2] 0.08 | [3] 0.166 | [4] 0.013 | [5] -0.06 | [6] 0.087 | [7] 0.018 | [8] 0.116 | [9] 0.057 | [10] -0.007

BUB1B isoform 3 (UniProt O60566)
Chain of UniProt O60566 (O60566 whole entry, looked up): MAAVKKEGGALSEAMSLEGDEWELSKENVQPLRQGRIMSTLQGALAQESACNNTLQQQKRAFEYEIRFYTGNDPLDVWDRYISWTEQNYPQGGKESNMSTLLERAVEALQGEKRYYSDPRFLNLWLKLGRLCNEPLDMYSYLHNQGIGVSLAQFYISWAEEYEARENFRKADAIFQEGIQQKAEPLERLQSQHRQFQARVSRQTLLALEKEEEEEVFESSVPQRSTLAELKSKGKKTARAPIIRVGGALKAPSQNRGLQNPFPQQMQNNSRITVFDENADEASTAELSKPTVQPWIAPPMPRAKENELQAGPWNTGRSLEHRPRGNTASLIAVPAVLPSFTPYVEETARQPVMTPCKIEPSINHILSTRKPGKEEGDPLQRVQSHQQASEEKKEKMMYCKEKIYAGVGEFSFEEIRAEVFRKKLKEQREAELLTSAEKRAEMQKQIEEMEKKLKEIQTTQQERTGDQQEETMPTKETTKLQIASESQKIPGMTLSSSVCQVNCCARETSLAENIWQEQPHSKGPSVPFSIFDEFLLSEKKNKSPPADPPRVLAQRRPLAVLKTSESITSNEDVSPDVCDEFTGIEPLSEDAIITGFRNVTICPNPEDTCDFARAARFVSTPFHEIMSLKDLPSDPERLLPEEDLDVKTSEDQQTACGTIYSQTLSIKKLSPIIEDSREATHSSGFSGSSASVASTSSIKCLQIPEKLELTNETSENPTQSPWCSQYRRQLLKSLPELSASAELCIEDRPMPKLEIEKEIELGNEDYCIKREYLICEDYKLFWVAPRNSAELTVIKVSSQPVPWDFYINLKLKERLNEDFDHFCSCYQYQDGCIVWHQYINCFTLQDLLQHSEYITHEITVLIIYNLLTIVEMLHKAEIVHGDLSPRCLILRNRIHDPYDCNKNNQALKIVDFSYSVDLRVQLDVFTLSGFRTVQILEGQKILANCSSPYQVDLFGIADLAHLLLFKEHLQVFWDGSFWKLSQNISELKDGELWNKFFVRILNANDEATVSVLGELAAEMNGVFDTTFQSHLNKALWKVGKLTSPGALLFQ
inactive: [1] 0.024 | [2] 0.024 | [3] 0.03 | [4] -0.012 | [5] -0.014 | [6] 0.01 | [7] 0.13 | [8] -0.05 | [9] -0.006 | [10] 0.009

From the supplement of paper PMC10849652
